Among the data in PubChem BioAssay are z-score and composite z-score values, retold here.

Active and inactive are the calls of the source.

Test [1] can be described thus: optical density shifts of acrAB sulA E. coli – strain DRC41, OD650, 48 h, E. coli filamentation inducer project, primary screen (AID 1152).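 Note: E. coli MC1000 strain DRC41 lacking acrAB efflux pump and sulA.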 Conditions: higher = more signal, called active from +8 up or from −8 down.
A short description of test [2]: probe aLefty1 binding on compound microarray – biochemical, small-molecule microarray, 635/667 nm fluorescence, primary screen (AID 1153).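 Note: score merges spot fluorescence with signal-to-noise ratio from the scanned slide images.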 Particulars: higher = more signal.
Test [3] is described as follows: plasmodial surface anion channel blockers, osmotic lysis – cell-based, P. falciparum Indochina, OD700, 1 h, primary screen (AID 1154). Conditions: P. falciparum Indochina infected RBC osmotic lysis, higher = more signal, called active from +8 up or from −8 down.
Test [4] in a line: plasmodial surface anion channel blockers, osmotic lysis – cell-based, P. falciparum Indochina, OD700, 2 h, primary screen (AID 1155).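 Note: lysis reports solute entry through the parasite surface anion channel PSAC.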 Particulars: P. falciparum Indochina infected erythrocytes, higher = more signal, called active from +8 up or from −8 down.
The nature of test [5]: changes in parasitized red cell lysis, either direction – P. falciparum Indochina, OD700, 3 h, PSAC antagonist project, primary screen (AID 1156). Conditions: P. falciparum-infected erythrocytes, osmotic lysis, higher = more signal, called active from +8 up or from −8 down.
Test [6] in a line: plasmodial surface anion channel blockers, osmotic lysis – cell-based, P. falciparum Indochina, OD700, 18 h, primary screen (AID 1157). Conditions: P. falciparum Indochina infected erythrocytes, osmotic lysis OD700, 18 h; higher = more signal, called active from +8 up or from −8 down.
Test [7] can be described thus: S6 kinase pathway phospho-S6 level changes – cell-based, A549, cytoblot, luminescence, serum-stimulated, primary screen (AID 1158).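 Note: serum-stimulated A549 lung adenocarcinoma cells; signal is phosphorylated S6 detected by cytoblot immunostaining with HRP secondary.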 Particulars: 5 h, higher = more signal.
Test [8] has as its target NADPH oxidase 2 (Homo sapiens) (UniProt P04839). The test can be described thus: compounds shifting NOX2 Amplex Red fluorescence – cell-based, HEK293-NOX2, PMA-stimulated, NOX inhibitor project, primary screen (AID 1159). Note: test concentration not given here. Particulars: 45 min, higher = more signal, called active from +8 up or from −8 down.
Test [9] has as its target NADPH oxidase 4 (Homo sapiens) (UniProt Q9NPH5). Nature of the test: compounds shifting NOX4 Amplex Red fluorescence – cell-based, HEK293-NOX4, tetracycline-induced, NOX inhibitor project, primary screen (AID 1160). Conditions: HEK293-NOX4, Amplex Red H2O2 fluorescence, 45 min; higher = more signal, called active from +8 up or from −8 down.
Test [10] concerns the target NADPH oxidase 5 (Homo sapiens) (UniProt Q96PH1). Nature of the test: compounds shifting NOX5 Amplex Red fluorescence – cell-based, HEK293-NOX5, NOX inhibitor project, primary screen (AID 1161). Particulars: HEK293-NOX5, ionomycin, 45 min, higher = more signal.

Sequence of NADPH oxidase 2 (Homo sapiens) (P04839 whole entry, looked up): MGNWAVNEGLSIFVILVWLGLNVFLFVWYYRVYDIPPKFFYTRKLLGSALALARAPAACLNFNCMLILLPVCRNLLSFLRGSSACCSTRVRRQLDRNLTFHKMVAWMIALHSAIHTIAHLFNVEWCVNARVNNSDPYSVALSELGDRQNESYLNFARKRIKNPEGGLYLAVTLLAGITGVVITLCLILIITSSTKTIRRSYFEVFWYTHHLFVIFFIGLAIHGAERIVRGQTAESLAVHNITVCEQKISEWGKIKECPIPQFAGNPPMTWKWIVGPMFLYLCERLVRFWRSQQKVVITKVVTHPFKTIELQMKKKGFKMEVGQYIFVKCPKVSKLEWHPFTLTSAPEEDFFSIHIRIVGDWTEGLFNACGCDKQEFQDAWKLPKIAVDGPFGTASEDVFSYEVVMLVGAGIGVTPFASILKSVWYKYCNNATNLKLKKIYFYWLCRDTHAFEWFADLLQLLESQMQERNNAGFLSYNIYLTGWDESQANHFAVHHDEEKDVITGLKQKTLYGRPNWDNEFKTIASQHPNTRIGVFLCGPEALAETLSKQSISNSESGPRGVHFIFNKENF
Sequence of NADPH oxidase 4 (Homo sapiens) (Q9NPH5 whole entry, looked up): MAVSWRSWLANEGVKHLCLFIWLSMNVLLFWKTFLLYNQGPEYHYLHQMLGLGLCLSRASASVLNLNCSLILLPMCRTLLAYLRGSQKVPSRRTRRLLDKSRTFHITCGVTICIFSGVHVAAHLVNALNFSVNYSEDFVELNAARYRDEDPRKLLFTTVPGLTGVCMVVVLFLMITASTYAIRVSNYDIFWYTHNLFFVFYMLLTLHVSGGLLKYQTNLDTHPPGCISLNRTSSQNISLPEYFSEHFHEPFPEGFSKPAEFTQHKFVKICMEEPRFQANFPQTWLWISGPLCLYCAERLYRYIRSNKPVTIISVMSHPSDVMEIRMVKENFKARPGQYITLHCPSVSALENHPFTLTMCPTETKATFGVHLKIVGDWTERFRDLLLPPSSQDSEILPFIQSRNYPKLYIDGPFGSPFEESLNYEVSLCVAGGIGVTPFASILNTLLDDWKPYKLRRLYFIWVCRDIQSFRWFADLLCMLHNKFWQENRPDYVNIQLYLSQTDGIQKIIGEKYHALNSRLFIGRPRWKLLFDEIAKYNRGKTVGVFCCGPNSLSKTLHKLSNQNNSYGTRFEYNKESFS
Sequence of NADPH oxidase 5 (Homo sapiens) (Q96PH1 whole entry, looked up): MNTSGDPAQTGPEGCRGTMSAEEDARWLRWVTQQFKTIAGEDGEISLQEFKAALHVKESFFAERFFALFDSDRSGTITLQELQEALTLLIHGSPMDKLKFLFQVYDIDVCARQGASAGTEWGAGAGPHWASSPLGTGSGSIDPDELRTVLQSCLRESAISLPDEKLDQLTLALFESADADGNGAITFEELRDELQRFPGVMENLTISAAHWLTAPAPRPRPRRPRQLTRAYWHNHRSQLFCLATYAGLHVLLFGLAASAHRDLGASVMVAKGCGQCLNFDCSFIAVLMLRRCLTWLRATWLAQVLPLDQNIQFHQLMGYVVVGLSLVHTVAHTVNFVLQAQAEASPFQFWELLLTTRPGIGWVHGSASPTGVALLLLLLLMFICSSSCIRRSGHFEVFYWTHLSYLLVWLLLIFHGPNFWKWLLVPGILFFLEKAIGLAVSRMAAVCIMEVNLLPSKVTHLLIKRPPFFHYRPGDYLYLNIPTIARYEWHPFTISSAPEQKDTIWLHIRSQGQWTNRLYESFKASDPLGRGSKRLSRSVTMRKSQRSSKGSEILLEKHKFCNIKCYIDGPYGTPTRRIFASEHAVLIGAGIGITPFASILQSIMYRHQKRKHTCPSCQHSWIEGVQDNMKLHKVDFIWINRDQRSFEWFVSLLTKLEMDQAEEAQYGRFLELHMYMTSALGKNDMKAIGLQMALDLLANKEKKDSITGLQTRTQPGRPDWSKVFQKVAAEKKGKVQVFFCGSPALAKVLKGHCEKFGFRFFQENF

Take `C=CCNC(=O)[C@H]1[C@@H]2C(=O)O[C@@H](c3ccccc3)[C@@H](c3ccccc3)N2[C@@H](c2ccc(O)cc2)[C@]12C(=O)N(C(=O)OCCOC)c1ccc(C#CCCO)cc12`: the z-score was 1.23 (inactive) in test [1]; 1.89 (inactive) in test [3]; 0.658 (inactive) in test [4]; 0.958 (inactive) in test [5]; 0.418 (inactive) in [6]; 0.102 in test [7]. The z-score in test [8] is 0.74 (inactive); in [9], 0.261 (inactive); in [10], 0.533. The composite z-score in test [2] amounted to 0.0341.
`CC(C)C[C@@H]1NC(=O)[C@H]2C[C@@H](C(=O)NCCCCCNC(=O)CS)[C@@H](c3cccc(OCCO)c3)N2C1=O`: the z-score was -0.586 (inactive) in test [1]; 2.59 (inactive) in [3]; 0.505 (inactive) in test [4]; -0.47 (inactive) in [5]; 0.327 (inactive) in test [6]; -0.592 in test [7]. The figures for the z-score in [8], in [9] and in [10] were 2.16 (inactive), 1.21 (inactive) and 0.93, respectively. The compound further gave a composite z-score in [2] of -0.0511.
Take `O=C1O[C@@H](c2ccccc2)[C@@H](c2ccccc2)N2[C@@H](c3ccc(O)cc3)[C@]3(C(=O)Nc4ccc(C#CC5(O)CCCCCC5)cc43)[C@@H](C(=O)N3CCCCCCC3)[C@H]12`: the z-score in [1] is 0.489 (inactive); in test [3], 1.32 (inactive); in test [4], 0.836 (inactive); in test [5], 1.17 (inactive); in [6], 0.564 (inactive); in [7] it was 0.181. Further, the z-score is 1.1 (inactive) in test [8], 1.09 (inactive) in [9] and 0.682 in test [10]. Further, the composite z-score in test [2] came out at 2.77.
Regarding `CC(=O)Nc1cc(Br)ccc1C(=O)O`, the z-score in test [1] is -0.657 (inactive); in test [3] it was 0.552 (inactive); in test [4], 0.501 (inactive); in test [5], -0.904 (inactive); in [6] it was 0.305 (inactive); in test [7], -0.107. Besides, the z-score in test [8] was 0.385 (inactive); in [9], -0.128 (inactive); in test [10], -0.269. In test [2], the composite z-score is 0.0494.
Regarding `CCC[C@@H]1C=C(C(=O)O)[C@H](c2ccc(C)cc2)N1S(=O)(=O)c1ccc(C)cc1`, the z-score in test [1] was -0.75 (inactive); in test [3], 0.0822 (inactive); in test [4], 0.932 (inactive); in test [5] it was -0.246 (inactive); in test [6], 1.03 (inactive); in test [7] it was -0.476. In addition, the values for the z-score in test [8], in test [9] and in test [10] were 0.769 (inactive), -0.741 (inactive) and 0.101, respectively. For the same compound, the composite z-score in test [2] is 0.114.
Consider `[N-]=[N+]=NCc1ccccc1[C@@H]1OC(c2ccc(OCCCO)cc2)=N[C@]1(Cc1ccccc1N=[N+]=[N-])C(=O)NCc1ccccc1`, for which the z-score in test [1] was -2.95 (inactive); in [3], 21.8 (active); in [4] it was 4.97 (inactive); in [5], 3.79 (inactive); in test [6], 1.33 (inactive); in test [7], -0.33. For the same compound, the z-score in [8] was -0.654 (inactive); in test [9], 0.0734 (inactive); in test [10], 0.235. The compound also displayed a composite z-score in test [2] of 0.639.
As for `CCOC(=O)C1=CC[C@@H](c2ccccc2Cl)N(S(=O)(=O)c2ccc(C)cc2)C1`, the z-score is 0.0023 (inactive) in test [1]; 4.85 (inactive) in test [3]; -0.477 (inactive) in test [4]; -0.981 (inactive) in test [5]; -1.69 (inactive) in test [6]; 0.676 in [7]. The z-score in test [8] was 0.358 (inactive); in [9] it was -0.832 (inactive); in test [10] it was -0.93. For the same compound, in [2], the composite z-score came to 0.276.
Turning to `COC(=O)[C@@]1(Cc2ccc(OC)cc2)[C@H]2c3cc(C(=O)N4CCCC4)n(CCc4c[nH]c5cc(F)ccc45)c3C[C@H]2CN1C(=O)c1ccccc1`, the z-score is -0.429 (inactive) in test [1]; 3.07 (inactive) in [3]; 0.676 (inactive) in test [4]; 0.745 (inactive) in test [5]; 1.06 (inactive) in [6]; -0.174 in test [7]. Moreover, the z-score in [8] is 0.438 (inactive); in test [9] it was 0.0193 (inactive); in test [10], -0.293. The same compound came in with a composite z-score in test [2] of 1.27.
In the case of `[N-]=[N+]=NCc1ccccc1C[C@]1(C(=O)NCC(O)CO)N=C(c2ccc(OCCCO)cc2)O[C@H]1c1ccccc1N=[N+]=[N-]` (stereo not given in full), the z-score in [1] is 0.801 (inactive); in test [3], 31.1 (active); in test [4], 32.2 (active); in [5], 2.92 (inactive); in [6], 3.93 (inactive); in [7], 0.828. The z-score is -0.689 (inactive) in test [8], -0.154 (inactive) in test [9] and -1.77 in test [10]. The same compound gave a composite z-score in [2] of 0.12.
With `[N-]=[N+]=NCc1ccccc1C[C@@]1(C(=O)NCC(O)CO)N=C(c2ccc(OCCCO)cc2)O[C@@H]1c1ccccc1CN=[N+]=[N-]` (stereo not given in full), the z-score is 0.19 (inactive) in [1]; 27.4 (active) in test [3]; 14.6 (active) in [4]; 0.029 (inactive) in [5]; 2.24 (inactive) in [6]; -0.324 in [7]. Moreover, the z-score in [8] is 0.266 (inactive); in test [9], 1.54 (inactive); in test [10], 2.31. Further, in [2], the composite z-score was 0.455.
`C=C(CCCC)C(=O)CC[C@H](OC(=O)c1cccnc1)c1cccc(OCCO)c1`: the z-score in test [1] was -0.03 (inactive); in test [3], 20.7 (active); in test [4], 4.33 (inactive); in test [5], 1.83 (inactive); in test [6], 1.19 (inactive); in [7], 0.0701. The z-score was -0.372 (inactive) in test [8], -0.417 (inactive) in test [9] and -2.11 in [10]. Moreover, the composite z-score in test [2] was -0.147.
As for `C=CCC(OC(C)=O)[C@@H]1[C@@H](N(Cc2ccc(-c3ccccc3)cc2)C(=O)Cc2ccc(F)cc2)c2cc(OCCCO)ccc2N1C(=O)c1ccc2ccccc2n1` (stereo not given in full), the z-score was 1.51 (inactive) in [1]; 0.879 (inactive) in test [3]; 1.19 (inactive) in test [4]; -0.385 (inactive) in test [5]; 0.505 (inactive) in test [6]; 0.374 in [7]. In addition, the z-score in [8] was -0.632 (inactive); in test [9] it was 0.631 (inactive); in [10], 1.95. Also, in test [2], the composite z-score was found to be 0.22.
`COCCCNC(=O)[C@@]1(CCC(=O)OC(C)(C)C)N=C(c2ccc(OCCCO)cc2)O[C@H]1c1ccccc1CN=[N+]=[N-]`: the z-score in [1] was 0.369 (inactive); in [3], 23.2 (active); in test [4] it was 4.71 (inactive); in [5] it was 1.35 (inactive); in test [6] it was 0.883 (inactive); in test [7], 0.0769. For the same compound, the z-score in test [8] was 1.95 (inactive); in test [9] it was 2.2 (inactive); in test [10], 2.48. The composite z-score in test [2] turned out to be 0.428.
